Test results from PubChem BioAssay (NCATS).
Active and inactive are the calls of the source. Entries that show only a call come without a potency. Calls follow the shape of the dose curve; as a rule, active = well fitted curve in the direction sought with a large enough effect; inconclusive = small, poorly fitted or top-dose-only effect, or another doubt; inactive = no such curve, though single readings can be large or run the other way. Peptide text beside a SMILES is read from it. * marks the point of attachment. Octanoyl = CCCCCCCC(=O)*

Test: qHTS for ATAD5 Agonist screened against the NCATS CANVASS Library (AID 1347367);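 also: luciferase reporter driven by ATAD5 which rises upon DNA damage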
Settings: HEK293T ATAD5-luciferase reporter, luminescence, 16 h; series mostly up to 46.1 µM
Description: Natural products and their derivatives continue to be wellsprings of nascent therapeutic potential. However, many laboratories have limited resources for biological evaluation, leaving their previously isolated or synthesized compounds largely or completely untested. To address this issue, the Canvass library of natural products was assembled (https://tripod.nih.gov/canvass), in collaboration with academic and industry researchers, for quantitative high-throughput screening (qHTS) across a diverse set of cell-based and biochemical assays. The pure (>85% purity by liquid chromatography/mass spectrometry [LC/MS]) Canvass library of 346 natural products were submitted by 45 academic laboratories and companies around the world. We collected pure natural products to circumvent deconvolution and structure elucidation due to time and resource limitations. The library was formatted into 1536-well plates and evaluated in 50 qHTS (in an 11-pnt concentration series) bioassays with broad scope of disease-relevant mechanisms. The resulting data set from 50 different assays was then systematically analyzed to identify overall trends and specific natural products with interesting biological activities. Reported herein are the results of each individual qHTS and their corresponding assay protocol. Human ATAD5 is a biomarker for identifying gentoxic compounds because ATAD5 protein levels increase post-transcriptionally in response to DNA damage. A cell-based assay is used to detect DNA damage inducers and genotoxic compounds as well. The assay is based upon a luciferase reporter gene under control of ATAD5 that has been stably integrated into HEK 293T cells. Luminescence intensity is proportional to ATAD5 expression. National Center for Advancing Translational Sciences (NCATS), Rockville, MD National Institute of Health (NIH), Bethesda, Maryland
ATAD5 Agonist assay protocol: 1. In a 1536 well, tissue culture treated white solid bottom plates (Greiner Bio-One North America), 5 uL of HEK293T-ATAD5 cell solution (2000 cells / well) was dispensed using the Multidrop Combi dispenser (Thermo Fisher Scientific). 2. The assay plates were incubated for 5hr at 37C, 5% CO2 to allow the cells to acclimate and attach. 3. Controls and compounds were pin transferred (~23 nL volume) to the assay plates via Wako Pin-tool (Wako Automation, Richmond VA) equipped with a 1536 pin head. The compounds were transferred to columns 5-48 resulting in a final concentration ranging from 0.6nM to 92uM. Methyl methanesulfonate (MMS) was used as a control in various concentrations (columns 1: dose response, column2: 0.7mM, and column3: 0.6mM). DMSO (0.46% final concentration was used as a negative control. 4. The assay plates were further incubated in the dark at 37C, 5% CO2 for 16hr. 5. To measure cell viability, 1uL of CellTiter-Fluor (Promega) reagent was then added to the assay plates (column 1-48, rows 1-32). The assay plates were incubated in the dark for 1hr at 37C, 5% CO2. 6. A first readout of fluorescence signal was acquired via the ViewLux (PerkinElmer) plate reader using filter sets for AFC (380-400nmEx/505Em) and 1 second exposure setting. 7. To measure ATAD5 activation, 4uL of Amplite (AAT Bioquest) reagent was then added to the assay plates (column 1-48, rows 1-32). The assay plates were further incubated in the dark at room temperature for 30min. 8. A second readout of luminescence signal was acquired via the ViewLux plate reader using a clear emission filter, 10 second exposure setting. Fox JT1, et al. High-throughput genotoxicity assay identifies antioxidants as inducers of DNA damage response and cell death. Proc Natl Acad Sci U S A. 2012 Apr 3;109(14):5423-8.
Potency is read from the fitted curve at half-maximal effect.

SMILES | Potency
C[C@@H]1C(=O)[C@]23CC[C@H]1C[C@]21O[C@H]2C(C)(C)C=CC(=O)[C@@]23COC1=O | inactive
CCCCCCC[C@@H](C/C=C/CCC(=O)NCCc1c[nH]c2ccccc12)OC | inactive
CC(C)=CCC/C(C)=C/Cc1c(O)c(CC=C(C)C)c(O)c2c(=O)c3cc(O)ccc3oc12 | inactive
CS/C=C/C(N)=O | inactive
Oc1ccc([C@H]2Oc3ccc(/C=C/c4cc(O)cc(O)c4)cc3C2c2cc(O)cc(O)c2)cc1 (stereo not given in full) | inactive
C1=C2CCCN[C@@H]2[C@@H]2CCN3CCCC[C@@H]3[C@H](C1)C2 | inactive
O=C(O)[C@@]12CO[C@@]3(O)C4CCN(CC[C@H]31)[C@H]4c1c2[nH]c2ccccc12 | inactive
O=C(O)Cc1c[nH]c2ccccc12 | inactive
CCCCCCCCCCCCCCC[C@H](O)C[C@@H](O)C[C@@H](O)C[C@@H](O)C[C@@H](O)C[C@H]1CC=CC(=O)O1 | inactive
CCCCCCCC(=O)N[C@@H](CC(C)C)C(=O)N[C@H](C=O)CCC(=O)O (Octanoyl-Leu-Glu-aldehyde) | inactive
C=C1C[C@@]23C=CC(=O)[C@@](C)(CCCC(C)C(=O)O)[C@@H]2C[C@@H]1CC3 (stereo not given in full) | inactive
C=C1C[C@@]23C=CC(=O)[C@@](C)(CCC(=O)Nc4c(OC5O[C@H](CO)[C@@H](O)[C@H](O)[C@H]5O)ccc(C(=O)O)c4O)C2C[C@@H]1CC3 (stereo not given in full) | inactive
C[C@@H](O)[C@H]1OC(=O)C=C2[C@]3(C)[C@H]4[C@H](OC(=O)[C@@]4(C)[C@@H](O)[C@H]4O[C@H]43)[C@H]3O[C@@]231 | 524 nM (active)
C[C@@H]1O[C@H](c2c(O)cc(O)c3c(=O)cc(-c4ccc(O)cc4)oc23)[C@H](O)[C@H](O)[C@H]1O | inactive
CC12C[C@]3(O)O[C@@H](O1)[C@]1(COC(=O)c4ccccc4)[C@@H]3CC21OC1OC(CO)C(O)C(O)C1O (stereo not given in full) | inactive
COc1ccc(CCCc2cc(O)c(OC)c(O)c2)c(O)c1O | inactive
CC(=O)[C@@H]1[C@@H](O)C[C@H]2[C@]3(C)CC[C@H]4C(C)(C)CCC[C@]4(CO)[C@H]3C[C@H]3OC(=O)[C@@H]1[C@@]32C | inactive
CC1(C)C=Cc2c(ccc3c2OC[C@@H](c2ccc(O)cc2O)C3)O1 | inactive
CO[C@H]1/C=C/CC[C@@H](S[C@@H]2O[C@H](CO)[C@@H](O)[C@H](O)[C@H]2O)CC(=O)O[C@@H](/C(C)=C/[C@H](C)C(=O)CCCC2CC(=O)NC(=O)C2)[C@@H](C)[C@@H]1O | inactive
C[C@@H]1C[C@H]2C[C@]3(CCCCN3C)[C@@H]3C[C@H]2[C@H](C1)N(C)C3 | inactive

SMILES | Potency
C=C(NC(=O)c1csc(-c2nc3c(cc2O)-c2nc(cs2)C(=O)NC(C(C)O)C(=O)N/C(=C(\C)O)c2nc(cs2)C(=O)NC2c4nc(cs4)C(=O)NC(COC(=O)c4c5c6c(cccc6n4O)COC(=O)[C@@H](OC4C[C@](C)(O)[C@H](N(C)C)[C@H](C)O4)C2OC5)c2nc-3cs2)n1)C(N)=O (stereo not given in full) | inactive
CN1C(=O)C2C(N=CN2C)N(C)C1=O (stereo not given) | inactive
CCCCCCCCCCCCCCCC(=O)OC/C=C(\C)CCCC(C)CC(C)C(C)C (stereo not given) | inactive
COc1cc(/C=C/C(=O)O)ccc1O | inactive
C/C=C1/CC[C@@H]2c3[nH]c4ccccc4c3CCN2C1 | inactive
COc1ccc2cc(NC(=O)C3=NO[C@H]4[C@H](O)C=C[C@@H](Cl)[C@@]4(O)C3)c(=O)oc2c1OC | inactive
CCC[C@@H](C)/C=C(\C)[C@H](O)[C@H](C)/C=C/CC[C@@H](O)[C@H](C)[C@H](O)[C@H](C)[C@H](O)[C@H](C)[C@H]1O[C@H]([C@H](C)C(=O)O)CC[C@@H]1C | inactive
C[C@@]12C[C@@H](C[C@H]3C(=O)O[C@@H](c4ccoc4)[C@H](OC(=O)c4ccccc4)[C@@H]31)OC2=O | inactive
CN1CCc2cc3c(c4c2[C@H]1[C@@H](O)c1ccccc1-4)OCO3 | inactive
CC(=O)NC[C@@H]1O[C@H](CC/C=C(C)/C(C)=C/C=O)[C@H](C)C[C@H]1O | inactive
C/C=C/C=C/C1(O)C2C=C3C(=O)CC45C(=O)C(O)=C(C)C(=O)C4C1C1(C(=O)C(O)=C(C)C(=O)C351)C2C (stereo not given) | inactive
C=C1C(=O)O[C@H]2C[C@H](C)[C@@H]3CC(=O)C(C)=C3[C@H](O)[C@H]12 | inactive
O=c1cc(-c2ccc(O)cc2)oc2c([C@@H]3OC(CO)[C@H](O)[C@@H](O)[C@H]3O)c(O)cc(O)c12 (stereo not given in full) | inactive
COc1cc(O)c2c3c(c(O)cc(C)c13)C(=O)OC2 | inactive
C=C1C(=O)O[C@H]2[C@H]1CC/C(CO)=C\CC[C@@]1(C)O[C@@H]21 | inactive
C[C@@]12CCC[C@@](C)(C(=O)O)[C@H]1CC[C@]13C[C@H]4C[C@H](O[C@@]4(C)C1)[C@H]32 | inactive
CN1C(=O)[C@]23SS[C@@]1(C)C(=O)N2[C@H]1Nc2ccccc2[C@]1(c1c[nH]c2ccccc12)[C@@H]3O | inactive
O=c1cc(-c2ccc(O)c(O[C@@H]3O[C@H](CO)[C@@H](O)[C@H](O)[C@H]3O)c2)oc2cc(O[C@@H]3O[C@H](CO)[C@@H](O)[C@H](O)[C@H]3O)cc(O)c12 | inactive
COc1cc(/C=C2/C(=O)N(c3ccc(O)cc3C(=O)O)[C@H](c3ccc(O)c(OC)c3)C2C(=O)Nc2ccc(O)cc2C(=O)O)ccc1O (stereo not given in full) | inactive
CCC1=C2CCCN3C(=O)O[C@H]([C@H]1OC(C)=O)[C@H]23 | inactive
